Results reported in ChEMBL document CHEMBL1157539, “Thousands of chemical starting points for antimalarial lead identification” (Nature, 2010).

Columns and labels:
Type in all cases: functional
Plasmodium falciparum [1] = assay: GSK_TCMDC: Inhibition of Plasmodium falciparum 3D7 in whole red blood cells, using parasite LDH activity as an index of growth. Test compounds present at 2uM
Plasmodium falciparum [2] = assay: GSK_TCMDC: Inhibition of Plasmodium falciparum Dd2 in whole red blood cells, using parasite LDH activity as an index of growth. Test compounds present at 2uM
HepG2 = assay: GSK_TCMDC: Percent inhibition of human HepG2 cell line. Test compounds present at 10uM.

SMILES	Inhibition (Plasmodium falciparum [1]) [%]	Inhibition (Plasmodium falciparum [2]) [%]	Inhibition (HepG2) [%]
CN(c1ccccc1C(=O)Nc1ccccc1Oc1ccccc1)S(=O)(=O)c1ccccc1	90	80	2
O=C(C=Cc1ccc(Cl)c(Cl)c1)NCCCCCN1CCC(CCCNS(=O)(=O)c2ccc(Br)cc2)CC1	93	25	74
CCN(CC)CCN(Cc1ccc(-c2ccc(C(F)(F)F)cc2)cc1)C(=O)Cn1cc(CCCc2cccc(F)c2F)c(=O)c2ccccc21.O=C(O)C(O)C(O)C(=O)O	89	20	13
Cn1nccc1C(=O)NCCNCc1ccc(-c2ccc(-c3nc4cc(F)ccc4[nH]3)cc2)cc1.O=C(O)C(F)(F)F	100	98	28
Cc1cccc2nc(-c3ccc(-c4cccc(NC(=O)Nc5ccsc5)c4)cc3)[nH]c12	100	24	24
O=C(O)C(F)(F)F.O=[N+]([O-])c1cccc(CNC2CCN(Cc3ccc(C(F)(F)F)cc3)CC2)c1	99	28	0
Nc1nc(N)c2c(ccc3c2ccn3Cc2cccc3ccccc23)n1	99	95	65
Cc1cccc2nc(-c3cccc(-c4ccc(NC(=O)Nc5ccc(Cl)cc5)cc4)c3)[nH]c12	100	96	63
CC1CCc2c(C(=O)N3CCc4ccccc4C3)csc2C1 (centres undefined)	99	75	9
O=[N+]([O-])c1ccccc1C=NN=c1cc[nH]c2ccccc12	100	98	3
Cc1cc(N2CCCCC2)nc2ccc(NC(=O)c3cccc([N+](=O)[O-])c3)cc12	95	99	9
CCC(C)NCCC(c1ccccc1)c1ccccc1O.Cl (centres undefined)	97	74	4
Cc1nc(-c2nc(NCc3ccncc3)ncc2-c2ccsc2)sc1C	91	83	8
C[C@H](CNc1ccnc(Nc2ccc3[nH]c(=O)[nH]c3c2)n1)c1ccccc1	99	2	50
CCNc1cc(C(=O)N[C@@H](Cc2ccccc2)[C@H](O)CNCc2cc(OC)cc(OC)c2)cc(N2CCCC2=O)c1.Cl	100	75	0
O=C(NCc1cccc(F)c1)Nc1ccc(-c2cccc(-c3nc4cc(F)ccc4[nH]3)c2)cc1	88	2	31
O=C(Cc1ccc[n+]([O-])c1)Nc1ccc(-c2cccc(-c3nc4cc(C(F)(F)F)ccc4[nH]3)c2)cc1	92	49	16
COc1ccccc1CCNc1nc(C)cc(N[C@@H](Cc2ccccc2)C(=O)NCc2cccc(F)c2)n1.O=C(O)C(F)(F)F	99	86	31
NC(=O)NC(=O)C=Cc1ccco1	97	0	32
COc1cc2c(cc1CCNCCCCNCCc1cc3c(cc1OC)CCCC3)CCCC2.CS(=O)(=O)O	100	36	100
COc1ccc(S(=O)(=O)Nc2ccc(C(=O)NCc3ccccc3C(F)(F)F)cc2)cc1N1CCN(CC2CC2)CC1.O=C(O)C(F)(F)F	92	5	27
C=CCN(c1ccc(OC)cc1)S(=O)(=O)c1ccc(Cl)c(C(=O)Nc2cccc(C#N)c2)c1	96	73	6
CC(Sc1nnc(-c2cccs2)[nH]1)C(=O)c1c[nH]c2ccccc12 (centres undefined)	94	58	0
COc1ccc2nccc([C@H](O)CN3CCC(NCc4ccc5c(c4C)OCCO5)CC3)c2n1.Cl	94	6	26
O=[N+]([O-])c1ccc2c(-c3ccccc3)c(-c3ccccc3)n(O)c2c1	97	11	8
Cc1ccccc1-c1nc2c(CN3CCC(O)(c4ccccc4)CC3)c(O)ccc2[nH]1	92	61	27
CC(C)c1ccc(NC(=O)c2ccc(C(=O)NC3CCN(Cc4ccccc4)CC3)cc2)cc1.O=C(O)C(F)(F)F	88	7	30
Fc1ccc2[nH]c(-c3cccc(-c4ccc(CNCc5cnn(-c6ccccc6)n5)cc4)c3)nc2c1.O=C(O)C(F)(F)F	98	22	18
